# Measurements published in the supplement of paper PMC12632987.
# T1: USP38, Q8NB14
# T1 chain: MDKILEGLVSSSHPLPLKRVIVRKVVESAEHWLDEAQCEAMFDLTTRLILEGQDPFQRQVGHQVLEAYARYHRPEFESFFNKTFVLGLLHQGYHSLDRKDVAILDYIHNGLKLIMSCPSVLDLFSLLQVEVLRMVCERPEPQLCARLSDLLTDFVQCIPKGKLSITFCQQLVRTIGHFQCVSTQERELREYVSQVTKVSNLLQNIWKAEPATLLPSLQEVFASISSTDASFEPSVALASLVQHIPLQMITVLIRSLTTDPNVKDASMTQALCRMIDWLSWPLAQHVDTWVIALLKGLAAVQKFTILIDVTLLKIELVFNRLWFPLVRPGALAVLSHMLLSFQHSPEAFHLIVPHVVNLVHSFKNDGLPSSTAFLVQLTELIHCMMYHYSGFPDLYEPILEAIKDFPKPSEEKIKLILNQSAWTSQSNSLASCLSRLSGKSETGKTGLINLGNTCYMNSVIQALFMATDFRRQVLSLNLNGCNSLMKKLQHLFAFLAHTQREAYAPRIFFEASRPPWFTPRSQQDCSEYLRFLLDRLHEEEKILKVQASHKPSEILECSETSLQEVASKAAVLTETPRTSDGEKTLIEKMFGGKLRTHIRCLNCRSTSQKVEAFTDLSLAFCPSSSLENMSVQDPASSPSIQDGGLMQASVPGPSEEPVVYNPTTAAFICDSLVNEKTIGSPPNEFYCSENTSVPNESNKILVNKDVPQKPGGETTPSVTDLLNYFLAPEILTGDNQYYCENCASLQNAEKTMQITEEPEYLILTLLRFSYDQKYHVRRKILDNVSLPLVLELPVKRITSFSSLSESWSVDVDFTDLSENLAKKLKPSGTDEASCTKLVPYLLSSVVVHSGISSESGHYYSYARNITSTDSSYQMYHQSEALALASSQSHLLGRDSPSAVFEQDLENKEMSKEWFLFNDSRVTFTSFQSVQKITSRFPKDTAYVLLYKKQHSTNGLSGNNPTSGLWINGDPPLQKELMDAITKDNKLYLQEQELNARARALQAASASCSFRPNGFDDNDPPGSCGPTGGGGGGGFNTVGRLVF
# B1: usp_38_diff_out_4_99_573 (protein)
# chain: KKEELVEEVKRLTEEVKEIKKEAEAAKSLPLEERRATAEELRRRLDELARRMGEIYFEARDSGDEELIEAVEEEADKFVDEYLKAGTALNELESEVLEAE
# B2: usp_38_diff_out_4_99_579 (protein)
# chain: EKEKMVERLKELTKRAERLREEAEAAFSLPLEERRELAERLREELDRLAEEAAEIYFEARDSGDEELIKAVEKEADKFVDAYLAAGTALNELEHLVLEEE
# B3: usp_38_diff_out_4_99_575 (protein)
# chain: EKEEMVERVKRLTEEVRRLLEEVEAARTLSPEERRALAERASAELDRLAEEMGKIYFEARDSGDKELIKAVTEAGDEFVDAYERAGLALAELRNEVDEES
# B4: usp_38_diff_out_4_99_580 (protein)
# chain: EKEKKVKELKKLTEEAKKIKEEAEAAKSLPLEERKKKAEELRKRLDELAKRAAAIYFEARDSGDEELKKAVEEEADKFVDAYLEAGTALNELEHLVLEEE
# B5: usp_38_diff_out_4_99_574 (protein)
# chain: EKEEKVKKAEEIAKKLEELLKEAKKARELSTEERRKKAEEIRKELDELAKELGKIYFEARDSGDKELIKEVEEVAKKAVDAYEKAATELFELEDEVQQEE
# B6: usp_38_diff_out_5_164_583 (protein)
# chain: GVEEYLARLDAIKKETIEELDKLLEEAKKNPEKLEEYKKKITEITNKAINEMTKVTTEALEEFPEQAETILAHYSERIDELLKHYNEVMKELEKLKKELE
# B7: usp_38_diff_out_4_99_569 (protein)
# chain: EKEKKVKEVKKIKEKIEELLKEAEEAEKLSVEERRKKAEEIRKELDELAKKLGKLYFEARDSGDKELIEAVNKEADKAVDAYKEAATKLHELEAKVQEEE
# B8: usp_38_diff_out_4_99_568 (protein)
# chain: MKEEKVKEVKELTERAKELLEKAKEAFELSHEERKKKAEELRKELDELAKRMGAIYFEARDSGDEELIEAVTEEADEFVDAYNEAAEALNLLEHEVLEEE
# B9: usp_38_diff_out_4_99_572 (protein)
# chain: EREEMVERMKELTERLKELTARAKAARALPPAERAAAAAALREELDRLAREAGEIYFRARDSGDKELIEEVGKVADEFVDAYLEAGTALNELEAEVDAAA
# B10: usp_38_diff_out_4_99_571 (protein)
# chain: EKEKIVEEVKKLKEEAEKLLKEAKEAKKLSTEERRKKAEEIRKKLDELAKEMGKLYFEARDSGDKELIEEVNKEADEFVDAYEKAATELFELEAEVEEEE
# B11: usp_38_diff_out_4_99_570 (protein)
# chain: KKEELVERAKELKERAEELLKEAKKARELSTEERAKKAAEIDKELDELAKEMGEIYFEARDSGDEELIEAVTEVADEFVKAYEKAATELFELQAEVQEEQ
# B12: usp_38_diff_out_4_99_566 (protein)
# chain: MKEELVKKVKELKKKAEELKKKAEEAFKLDHEERKKVAEELEKELDEIAKEMGAIYFSARDSGDAELIKAVQKEADEFVDAYNEAATALNELRHLVLEEE
# B13: usp_38_diff_out_5_164_582 (protein)
# chain: GVEEYLAEMEAIRDETIAKLDALLAEAKENPEKLDEYKKEITDTTNEAINRMTEVTTRALEEHPEKAEEILARYSELMDELLTHYNAVMEELEKLKEELE
# B14: usp_38_diff_out_4_99_578 (protein)
# chain: EKEKKVEELKKLTEKAKELKKEAEAAKTLSLEERKKKAEELRKELDKIAEEAAKIYFEARESGDKELIEAVEKEAKKFVDAYLEAGTALNELQHEVDEAE
# B15: usp_38_diff_out_4_99_577 (protein)
# chain: EKEKKVEEVKKIKEELKKLKEEAEAAKKLPLEERKKVAEELSKRLDELAKRLGKIYFEARDTGDKELIKAVTEEANKAVDEYLKAATALNELQSLVDEER
# B16: usp_38_diff_out_4_99_565 (protein)
# chain: EKERMVEEVRRLTERARELLERARAAFELPPEERRRTAEELARELDELARRMGAIAFAARDSGDPELIKAVNEEADEFVDAYTEAATALNELRHLVLQEE
# Target: T1, USP38, Q8NB14
# Assay: median log2 fold change of GCK-ALFA target abundance (FLAG IP / Myc IP barcode read proportion) (log2 ratio); each designed protein is fused to an ALFA-tag nanobody in HEK293 cells to bring the named protein to FLAG-tagged glucokinase (GCK); Myc marks an untargeted standard; higher = target protein stabilised (more abundant)
# Conditions: target protein: 3xFLAG-MCP-GCK-ALFA reporter; HEK293 landing pad (RPLP)
# Summary of the method: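 Binders fused to an ALFA nanobody were recombined as a library into HEK293 landing-pad cells, which were induced with 2 μg mL^−1 doxycycline and then transfected to express a FLAG-tagged target and a Myc-tagged standard. After 48 h, circular RNA barcodes recovered by anti-FLAG and anti-Myc immunoprecipitation of lysates were reverse transcribed, amplified and sequenced. Each binder's target abundance is the median log2 ratio of FLAG to Myc barcode read proportions, from barcodes present at ≥10^−7 in both replicates, binders carrying ≥3 barcodes per replicate, a 10^−6 pseudocount and pooled replicates.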
row,Binder,median log2 fold change
1,B1,0.007
2,B2,-0.154
3,B3,-0.45
4,B4,0.145
5,B5,-0.356
6,B6,0.0633
7,B7,-0.151
8,B8,-0.28
9,B9,0.235
10,B10,-0.355
11,B11,-0.0709
12,B12,0.0841
13,B13,-0.0672
14,B14,-0.163
15,B15,-0.345
16,B16,0.126
